From the supplement of paper PMC7726561

Target: HLA-C*04:01
Test: thermal melting temperature (Tm) of peptide-HLA complex; higher = more thermostable pHLA complex
Method in brief: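 Values come from C1R-A*02:01 or C1R-B*07:02 lysates (5 × 10^7 cell equivalents per replicate, triplicate), heated for 10 min between 37 and 73 °C and immunoprecipitated overnight at 4 °C with W6/32–protein A sepharose. The acid-eluted peptides were quantified by DIA-MS with iRT normalisation and outlier correction, and each peak area was reported as median fold-change versus 37 °C. The reported Tm is the transition midpoint from a least-squares logistic sigmoid fit. An R^2 above 0.85 was required for each fit.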

TFDPVTKVL
thermal melting temperature (C1R-A*02:01): 51.4 °C
thermal melting temperature (C1R-B*07:02): 51.5 °C

YYEEQHPEL
thermal melting temperature (C1R-A*02:01): 48.6 °C
thermal melting temperature (C1R-B*07:02): 47 °C

LFDKSINEF
thermal melting temperature (C1R-A*02:01): 56.3 °C
thermal melting temperature (C1R-B*07:02): 57.2 °C

HWDPQEVTL
thermal melting temperature (C1R-A*02:01): 58.9 °C
thermal melting temperature (C1R-B*07:02): 57.7 °C

IYDSVKVYF
thermal melting temperature (C1R-A*02:01): 56.8 °C
thermal melting temperature (C1R-B*07:02): 57 °C

IWEPLAVKL
thermal melting temperature (C1R-A*02:01): 47.3 °C
thermal melting temperature (C1R-B*07:02): 47.2 °C

TFDVAPSRL
thermal melting temperature (C1R-A*02:01): 52.3 °C
thermal melting temperature (C1R-B*07:02): 52.4 °C

KFDDGAVFL
thermal melting temperature (C1R-A*02:01): 60.9 °C
thermal melting temperature (C1R-B*07:02): 60.4 °C

FYDPDVGNF
thermal melting temperature (C1R-A*02:01): 50.9 °C
thermal melting temperature (C1R-B*07:02): 51.2 °C

LYDVPANSM
thermal melting temperature (C1R-A*02:01): 51.1 °C
thermal melting temperature (C1R-B*07:02): 57.6 °C

TFDDIVHSF
thermal melting temperature (C1R-A*02:01): 54.2 °C
thermal melting temperature (C1R-B*07:02): 55.3 °C

IYDKFIAQL
thermal melting temperature (C1R-A*02:01): 52.5 °C
thermal melting temperature (C1R-B*07:02): 54.5 °C

AFDEAIAEL
thermal melting temperature (C1R-A*02:01): 58.4 °C
thermal melting temperature (C1R-B*07:02): 62.7 °C

LYDPVISKL
thermal melting temperature (C1R-A*02:01): 56.9 °C
thermal melting temperature (C1R-B*07:02): 57.3 °C

FFDEESYSL
thermal melting temperature (C1R-A*02:01): 45 °C
thermal melting temperature (C1R-B*07:02): 43.7 °C

SYMEVPTYL
thermal melting temperature (C1R-A*02:01): 54.8 °C
thermal melting temperature (C1R-B*07:02): 61 °C

KYDPNVYSI
thermal melting temperature (C1R-A*02:01): 50.6 °C
thermal melting temperature (C1R-B*07:02): 55.2 °C

IWDVSVNSV
thermal melting temperature (C1R-A*02:01): 50.8 °C
thermal melting temperature (C1R-B*07:02): 58.7 °C
